# Test results published in ChEMBL document CHEMBL1961873, “Compounds: GSK PKIS; Assays: Nanosyn kinase panel” (2012).
# What was measured:
# [1] = target: Sphingosine kinase 1 (Homo sapiens) (UniProt Q9NYA1); conditions: at 1 µM;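 also: mean SPHK1 inhibition value reported from the GSK PKIS kinase panel screen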
# [2] = target: T1, Sphingosine kinase 2 (Homo sapiens) (UniProt Q9NRA0); conditions: at 0.1 µM
# T1 sequence (whole entry): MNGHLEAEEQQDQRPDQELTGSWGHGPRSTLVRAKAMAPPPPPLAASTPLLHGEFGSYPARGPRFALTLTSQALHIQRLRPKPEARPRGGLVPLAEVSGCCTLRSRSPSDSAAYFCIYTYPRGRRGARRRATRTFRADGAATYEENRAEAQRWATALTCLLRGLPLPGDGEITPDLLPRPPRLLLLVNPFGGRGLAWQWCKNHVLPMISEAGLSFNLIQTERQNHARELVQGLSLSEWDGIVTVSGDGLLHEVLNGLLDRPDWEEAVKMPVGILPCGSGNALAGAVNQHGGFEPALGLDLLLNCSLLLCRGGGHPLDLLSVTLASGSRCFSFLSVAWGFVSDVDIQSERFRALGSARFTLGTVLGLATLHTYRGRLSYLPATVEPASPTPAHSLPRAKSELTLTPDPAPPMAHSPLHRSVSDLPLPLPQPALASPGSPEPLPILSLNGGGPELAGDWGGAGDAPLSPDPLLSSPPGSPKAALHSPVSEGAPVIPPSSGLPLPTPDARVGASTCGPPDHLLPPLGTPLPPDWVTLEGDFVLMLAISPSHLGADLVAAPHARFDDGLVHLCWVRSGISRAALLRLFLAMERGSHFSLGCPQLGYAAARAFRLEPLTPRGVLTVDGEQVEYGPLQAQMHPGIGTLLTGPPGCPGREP
# [3] = target: T1, Sphingosine kinase 2 (Homo sapiens); conditions: at 1 µM
# [4] = target: Casein kinase II subunit alpha (Homo sapiens) (UniProt P68400); conditions: at 0.1 µM
# Casein kinase II subunit alpha (Homo sapiens), sequence (P68400 whole entry, looked up): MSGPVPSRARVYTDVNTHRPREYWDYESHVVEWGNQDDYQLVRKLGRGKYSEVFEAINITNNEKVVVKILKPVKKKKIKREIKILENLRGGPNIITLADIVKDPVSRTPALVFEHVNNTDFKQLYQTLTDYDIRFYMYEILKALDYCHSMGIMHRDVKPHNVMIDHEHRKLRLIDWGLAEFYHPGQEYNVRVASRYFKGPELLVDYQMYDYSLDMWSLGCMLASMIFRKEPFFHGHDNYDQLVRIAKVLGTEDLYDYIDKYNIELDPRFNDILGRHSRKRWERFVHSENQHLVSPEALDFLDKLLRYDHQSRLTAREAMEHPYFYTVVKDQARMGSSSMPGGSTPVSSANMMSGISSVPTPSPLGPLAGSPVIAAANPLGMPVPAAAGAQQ
# [5] = target: Casein kinase II subunit alpha (Homo sapiens) (UniProt P68400); conditions: at 1 µM
# [6] = target: T2, Inhibitor of nuclear factor kappa-B kinase subunit alpha (Homo sapiens) (UniProt O15111); conditions: at 0.1 µM
# T2 sequence (whole entry): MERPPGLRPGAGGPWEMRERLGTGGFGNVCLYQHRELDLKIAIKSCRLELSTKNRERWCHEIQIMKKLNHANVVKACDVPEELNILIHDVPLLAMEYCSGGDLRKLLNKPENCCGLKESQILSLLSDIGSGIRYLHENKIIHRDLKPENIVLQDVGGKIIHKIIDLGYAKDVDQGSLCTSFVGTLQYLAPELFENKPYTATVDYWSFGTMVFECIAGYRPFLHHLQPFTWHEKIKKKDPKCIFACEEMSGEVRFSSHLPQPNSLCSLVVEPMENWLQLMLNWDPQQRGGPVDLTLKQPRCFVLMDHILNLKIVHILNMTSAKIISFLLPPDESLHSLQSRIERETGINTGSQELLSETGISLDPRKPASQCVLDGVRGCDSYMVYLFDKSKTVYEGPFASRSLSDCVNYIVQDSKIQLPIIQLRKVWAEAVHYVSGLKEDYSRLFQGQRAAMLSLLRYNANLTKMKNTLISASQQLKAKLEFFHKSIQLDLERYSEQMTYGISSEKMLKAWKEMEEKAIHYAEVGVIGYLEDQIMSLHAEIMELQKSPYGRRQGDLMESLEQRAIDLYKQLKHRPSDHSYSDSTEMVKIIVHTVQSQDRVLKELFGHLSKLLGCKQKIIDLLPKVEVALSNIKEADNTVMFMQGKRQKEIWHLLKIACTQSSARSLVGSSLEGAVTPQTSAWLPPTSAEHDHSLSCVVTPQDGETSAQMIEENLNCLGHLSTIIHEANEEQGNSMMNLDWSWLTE
# [7] = target: T2, Inhibitor of nuclear factor kappa-B kinase subunit alpha (Homo sapiens); conditions: at 1 µM
# [8] = target: T3, Inhibitor of nuclear factor kappa-B kinase subunit beta (Homo sapiens) (UniProt O14920); conditions: at 0.1 µM
# T3 sequence (whole entry): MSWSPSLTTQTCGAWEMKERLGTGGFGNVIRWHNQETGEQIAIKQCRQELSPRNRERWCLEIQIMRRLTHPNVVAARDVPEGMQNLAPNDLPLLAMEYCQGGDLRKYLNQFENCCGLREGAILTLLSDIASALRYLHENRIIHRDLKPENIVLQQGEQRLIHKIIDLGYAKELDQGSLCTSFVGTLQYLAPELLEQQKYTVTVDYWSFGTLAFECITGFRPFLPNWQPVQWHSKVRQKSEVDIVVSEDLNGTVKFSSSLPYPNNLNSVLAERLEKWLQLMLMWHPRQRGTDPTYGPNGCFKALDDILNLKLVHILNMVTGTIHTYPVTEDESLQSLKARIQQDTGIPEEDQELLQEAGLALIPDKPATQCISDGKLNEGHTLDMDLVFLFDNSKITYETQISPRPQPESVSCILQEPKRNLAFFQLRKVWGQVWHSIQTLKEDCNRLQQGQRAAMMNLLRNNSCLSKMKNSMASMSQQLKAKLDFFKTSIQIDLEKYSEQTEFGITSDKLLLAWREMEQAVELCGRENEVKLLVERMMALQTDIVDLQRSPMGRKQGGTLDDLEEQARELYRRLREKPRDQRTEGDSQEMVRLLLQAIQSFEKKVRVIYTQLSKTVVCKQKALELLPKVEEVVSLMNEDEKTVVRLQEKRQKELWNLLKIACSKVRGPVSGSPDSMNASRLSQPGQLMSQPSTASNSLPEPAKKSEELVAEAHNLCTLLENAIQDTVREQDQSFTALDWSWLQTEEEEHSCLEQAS
# [9] = target: T3, Inhibitor of nuclear factor kappa-B kinase subunit beta (Homo sapiens); conditions: at 1 µM
# [10] = target: T4, Inhibitor of nuclear factor kappa-B kinase subunit epsilon (Homo sapiens) (UniProt Q14164); conditions: at 0.1 µM
# T4 sequence (whole entry): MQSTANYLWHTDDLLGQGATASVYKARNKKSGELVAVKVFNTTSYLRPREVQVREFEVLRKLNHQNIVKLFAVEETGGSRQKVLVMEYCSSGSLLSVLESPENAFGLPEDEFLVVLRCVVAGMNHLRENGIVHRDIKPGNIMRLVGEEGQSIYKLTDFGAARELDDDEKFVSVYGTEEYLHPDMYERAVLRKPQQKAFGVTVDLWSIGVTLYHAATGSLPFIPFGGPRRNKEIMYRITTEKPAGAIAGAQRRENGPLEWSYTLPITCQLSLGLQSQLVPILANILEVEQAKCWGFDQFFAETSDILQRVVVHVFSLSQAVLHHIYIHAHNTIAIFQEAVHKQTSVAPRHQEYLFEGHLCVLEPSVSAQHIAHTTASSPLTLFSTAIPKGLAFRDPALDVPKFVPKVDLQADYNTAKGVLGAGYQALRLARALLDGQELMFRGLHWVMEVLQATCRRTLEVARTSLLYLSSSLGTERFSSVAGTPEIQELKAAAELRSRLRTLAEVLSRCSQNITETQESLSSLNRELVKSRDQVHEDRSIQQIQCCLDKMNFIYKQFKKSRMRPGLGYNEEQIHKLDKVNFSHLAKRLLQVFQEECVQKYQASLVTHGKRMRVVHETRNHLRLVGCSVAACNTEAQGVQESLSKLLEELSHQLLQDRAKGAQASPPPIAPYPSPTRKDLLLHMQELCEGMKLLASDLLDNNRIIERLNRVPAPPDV
# [11] = target: T4, Inhibitor of nuclear factor kappa-B kinase subunit epsilon (Homo sapiens); conditions: at 1 µM
# [12] = target: T5, Serine/threonine-protein kinase Nek1 (Homo sapiens) (UniProt Q96PY6); conditions: at 0.1 µM
# T5 sequence (whole entry): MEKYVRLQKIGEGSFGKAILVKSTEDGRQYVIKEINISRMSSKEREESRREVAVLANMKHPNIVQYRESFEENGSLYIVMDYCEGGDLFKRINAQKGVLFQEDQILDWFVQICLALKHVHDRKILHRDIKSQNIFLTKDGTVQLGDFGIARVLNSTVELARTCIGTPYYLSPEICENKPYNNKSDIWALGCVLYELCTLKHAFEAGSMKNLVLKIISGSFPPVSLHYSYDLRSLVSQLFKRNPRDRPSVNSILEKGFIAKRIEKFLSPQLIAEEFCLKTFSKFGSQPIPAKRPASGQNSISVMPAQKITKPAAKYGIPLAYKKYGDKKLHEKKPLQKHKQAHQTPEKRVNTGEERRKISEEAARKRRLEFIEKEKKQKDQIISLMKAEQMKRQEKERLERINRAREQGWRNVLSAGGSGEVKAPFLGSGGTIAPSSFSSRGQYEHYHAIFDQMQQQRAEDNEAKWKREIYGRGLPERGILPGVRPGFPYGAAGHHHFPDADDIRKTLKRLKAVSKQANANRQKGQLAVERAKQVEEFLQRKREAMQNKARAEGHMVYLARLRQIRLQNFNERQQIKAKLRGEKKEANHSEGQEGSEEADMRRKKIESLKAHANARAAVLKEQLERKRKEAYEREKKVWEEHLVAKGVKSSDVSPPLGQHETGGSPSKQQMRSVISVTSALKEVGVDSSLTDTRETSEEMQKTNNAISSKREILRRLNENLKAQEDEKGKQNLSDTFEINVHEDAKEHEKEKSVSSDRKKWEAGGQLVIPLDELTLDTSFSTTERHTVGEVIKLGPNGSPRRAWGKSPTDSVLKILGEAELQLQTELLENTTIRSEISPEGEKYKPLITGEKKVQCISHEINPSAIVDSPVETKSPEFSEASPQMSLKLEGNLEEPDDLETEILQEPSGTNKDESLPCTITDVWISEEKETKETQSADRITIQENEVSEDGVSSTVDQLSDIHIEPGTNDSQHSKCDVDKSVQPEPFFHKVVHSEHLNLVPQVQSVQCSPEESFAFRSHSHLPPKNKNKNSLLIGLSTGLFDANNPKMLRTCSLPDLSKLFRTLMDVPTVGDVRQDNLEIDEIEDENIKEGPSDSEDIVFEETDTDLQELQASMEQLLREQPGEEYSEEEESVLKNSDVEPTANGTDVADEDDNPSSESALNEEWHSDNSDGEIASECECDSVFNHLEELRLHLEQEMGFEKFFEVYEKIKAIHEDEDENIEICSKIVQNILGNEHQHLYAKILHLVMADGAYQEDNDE
# [13] = target: T5, Serine/threonine-protein kinase Nek1 (Homo sapiens); conditions: at 1 µM
# [14] = target: T6, Serine/threonine-protein kinase Nek2 (Homo sapiens) (UniProt P51955); conditions: at 0.1 µM
# T6 sequence (whole entry): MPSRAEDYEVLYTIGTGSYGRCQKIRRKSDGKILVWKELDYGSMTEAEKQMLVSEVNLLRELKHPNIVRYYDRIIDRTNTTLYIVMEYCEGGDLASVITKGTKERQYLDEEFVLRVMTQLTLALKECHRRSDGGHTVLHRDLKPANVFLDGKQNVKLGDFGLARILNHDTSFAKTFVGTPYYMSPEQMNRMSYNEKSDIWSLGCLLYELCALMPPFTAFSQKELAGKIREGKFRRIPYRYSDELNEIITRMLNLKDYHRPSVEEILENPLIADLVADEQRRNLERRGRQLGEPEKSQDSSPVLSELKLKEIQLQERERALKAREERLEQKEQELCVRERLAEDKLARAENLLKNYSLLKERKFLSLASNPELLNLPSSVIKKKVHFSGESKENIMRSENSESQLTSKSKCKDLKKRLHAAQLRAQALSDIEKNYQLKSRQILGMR
# [15] = target: T6, Serine/threonine-protein kinase Nek2 (Homo sapiens); conditions: at 1 µM
# [16] = target: Serine/threonine-protein kinase Nek6 (Homo sapiens) (UniProt Q9HC98); conditions: at 0.1 µM
# Serine/threonine-protein kinase Nek6 (Homo sapiens), sequence (Q9HC98 whole entry): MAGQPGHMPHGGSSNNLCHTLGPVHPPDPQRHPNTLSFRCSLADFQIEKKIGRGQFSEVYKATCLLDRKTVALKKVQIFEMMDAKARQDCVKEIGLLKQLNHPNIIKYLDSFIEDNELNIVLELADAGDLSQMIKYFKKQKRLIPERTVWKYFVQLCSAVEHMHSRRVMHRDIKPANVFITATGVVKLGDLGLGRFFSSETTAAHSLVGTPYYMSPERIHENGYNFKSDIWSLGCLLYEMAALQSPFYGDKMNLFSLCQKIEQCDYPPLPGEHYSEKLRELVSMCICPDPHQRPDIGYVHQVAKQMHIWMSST
# [17] = target: Serine/threonine-protein kinase Nek6 (Homo sapiens) (UniProt Q9HC98); conditions: at 1 µM
# [18] = target: Serine/threonine-protein kinase Nek7 (Homo sapiens) (UniProt Q8TDX7); conditions: at 0.1 µM
# Serine/threonine-protein kinase Nek7 (Homo sapiens), sequence (Q8TDX7 whole entry, looked up): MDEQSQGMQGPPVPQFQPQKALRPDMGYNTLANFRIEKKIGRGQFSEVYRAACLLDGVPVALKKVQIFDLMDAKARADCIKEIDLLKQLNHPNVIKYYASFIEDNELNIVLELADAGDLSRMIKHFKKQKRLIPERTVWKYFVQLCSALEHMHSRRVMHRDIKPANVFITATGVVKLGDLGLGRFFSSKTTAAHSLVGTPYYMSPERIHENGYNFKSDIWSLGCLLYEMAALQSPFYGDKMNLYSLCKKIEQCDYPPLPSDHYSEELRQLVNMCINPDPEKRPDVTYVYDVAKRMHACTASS
# [19] = target: Serine/threonine-protein kinase Nek7 (Homo sapiens) (UniProt Q8TDX7); conditions: at 1 µM
# [20] = target: T7, Serine/threonine-protein kinase Nek9 (Homo sapiens) (UniProt Q8TD19); conditions: at 0.1 µM;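 also: reported value is the mean percent inhibition of NEK9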
# T7 sequence (whole entry): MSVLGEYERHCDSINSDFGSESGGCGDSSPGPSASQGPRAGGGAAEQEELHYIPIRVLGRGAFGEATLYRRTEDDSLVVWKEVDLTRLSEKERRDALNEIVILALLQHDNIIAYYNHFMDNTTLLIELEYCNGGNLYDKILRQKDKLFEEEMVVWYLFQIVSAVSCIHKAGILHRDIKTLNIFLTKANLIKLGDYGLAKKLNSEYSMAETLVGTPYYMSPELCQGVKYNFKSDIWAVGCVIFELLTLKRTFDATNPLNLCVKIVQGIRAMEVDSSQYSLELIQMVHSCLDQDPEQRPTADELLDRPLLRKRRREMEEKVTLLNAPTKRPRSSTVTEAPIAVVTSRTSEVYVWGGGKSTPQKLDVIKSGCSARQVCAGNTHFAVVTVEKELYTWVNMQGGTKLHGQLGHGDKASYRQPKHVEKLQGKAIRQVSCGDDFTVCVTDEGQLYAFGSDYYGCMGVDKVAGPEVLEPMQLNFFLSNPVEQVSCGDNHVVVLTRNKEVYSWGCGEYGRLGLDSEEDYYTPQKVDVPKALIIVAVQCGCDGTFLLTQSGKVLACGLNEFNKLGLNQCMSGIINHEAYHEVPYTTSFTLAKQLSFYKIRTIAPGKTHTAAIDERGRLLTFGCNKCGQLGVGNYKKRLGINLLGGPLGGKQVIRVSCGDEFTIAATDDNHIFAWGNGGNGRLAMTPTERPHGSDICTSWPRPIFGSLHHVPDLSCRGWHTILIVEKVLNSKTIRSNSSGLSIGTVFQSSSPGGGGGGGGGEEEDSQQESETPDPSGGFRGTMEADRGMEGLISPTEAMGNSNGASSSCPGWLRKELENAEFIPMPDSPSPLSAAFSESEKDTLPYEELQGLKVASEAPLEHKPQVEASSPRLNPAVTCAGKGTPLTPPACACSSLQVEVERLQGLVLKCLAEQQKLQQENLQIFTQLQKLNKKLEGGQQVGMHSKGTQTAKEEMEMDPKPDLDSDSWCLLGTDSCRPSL
# Sphingosine kinase 1 (Homo sapiens), sequence (Q9NYA1 whole entry): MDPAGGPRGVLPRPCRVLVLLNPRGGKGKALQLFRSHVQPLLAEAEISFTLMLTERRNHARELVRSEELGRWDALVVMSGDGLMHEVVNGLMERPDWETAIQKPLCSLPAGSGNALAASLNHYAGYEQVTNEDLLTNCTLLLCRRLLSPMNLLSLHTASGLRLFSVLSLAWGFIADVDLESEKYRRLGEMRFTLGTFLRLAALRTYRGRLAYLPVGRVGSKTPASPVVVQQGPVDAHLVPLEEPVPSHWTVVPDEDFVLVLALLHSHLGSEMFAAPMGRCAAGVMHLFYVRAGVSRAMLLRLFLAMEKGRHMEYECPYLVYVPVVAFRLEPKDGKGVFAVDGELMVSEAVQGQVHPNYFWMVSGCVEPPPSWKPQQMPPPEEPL
structure (smiles),measurement,setting,value
CCCN1CCC(Oc2cc(Nc3nc(Nc4cccc(F)c4C(N)=O)c4cc[nH]c4n3)c(OC)cc2Cl)CC1,inhibition,[1],0.63%
same,inhibition,[2],-0.36%
same,inhibition,[3],0.09%
same,inhibition,[4],0.96%
same,inhibition,[5],7.7%
same,inhibition,[6],-0.06%
same,inhibition,[7],-9.18%
same,inhibition,[8],-1.77%
same,inhibition,[9],-4.88%
same,inhibition,[10],-2.26%
same,inhibition,[11],-1.68%
same,inhibition,[12],0.59%
same,inhibition,[13],0.62%
same,inhibition,[14],-0.38%
same,inhibition,[15],1.09%
same,inhibition,[16],0.14%
same,inhibition,[17],-2.04%
same,inhibition,[18],-8.48%
same,inhibition,[19],1.7%
same,inhibition,[20],-0.6%
